According to PubChem BioAssay:
The source made the active and inactive calls.

Tests used:
Albumin (Bos taurus) = Albumin (Bos taurus) (UniProt P02769); assay: compounds binding labelled BSA control protein – biochemical, small-molecule microarray, Alexa647 label, 635/667 nm fluorescence, artefact control for SMM control protein annotation, profiling panel (AID 1118); conditions: BSA-A647 binding, fluorescence 635 nm, higher = more signal;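 note: score merges 667 nm emission intensity and signal-to-noise per printed compound spot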
Albumin (Bos taurus), sequence (P02769 whole entry, looked up): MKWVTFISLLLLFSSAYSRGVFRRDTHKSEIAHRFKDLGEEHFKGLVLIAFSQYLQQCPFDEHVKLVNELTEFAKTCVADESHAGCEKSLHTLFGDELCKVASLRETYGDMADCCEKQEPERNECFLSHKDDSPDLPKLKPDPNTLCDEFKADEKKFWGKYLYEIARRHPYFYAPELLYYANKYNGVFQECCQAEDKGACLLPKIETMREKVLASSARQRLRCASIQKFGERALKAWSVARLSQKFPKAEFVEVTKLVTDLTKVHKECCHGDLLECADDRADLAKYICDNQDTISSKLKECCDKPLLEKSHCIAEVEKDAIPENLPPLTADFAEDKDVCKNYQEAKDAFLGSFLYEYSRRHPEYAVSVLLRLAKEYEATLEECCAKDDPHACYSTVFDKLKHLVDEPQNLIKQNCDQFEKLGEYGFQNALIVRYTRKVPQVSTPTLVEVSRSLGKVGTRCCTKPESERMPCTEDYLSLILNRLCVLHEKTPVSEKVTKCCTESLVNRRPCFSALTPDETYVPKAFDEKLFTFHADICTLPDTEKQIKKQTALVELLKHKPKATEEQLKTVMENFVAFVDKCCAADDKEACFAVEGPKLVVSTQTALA

[1] = probe aXIP binding to arrayed compounds – biochemical, NeuroSMM set, 635/667 nm fluorescence, primary screen (AID 1119); conditions: small-molecule microarray, higher = more signal, called active from +8 up or from −8 down;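 note: probe is the protein aXip251-270 applied at 1 µg/mL to compound-printed slides; binding of probe to printed compounds measured as 667 nm fluorescence plus signal to noise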
[2] = probe aNOTCH3 binding on compound microarray – biochemical, small-molecule microarray, 635/667 nm fluorescence, primary screen (AID 1120); conditions: higher = more signal;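 note: probe is a biotin-tagged antibody raised against NOTCH3 rather than NOTCH3 protein; score merges spot fluorescence near 667 nm with spot signal to noise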
[3] = probe aNOTCH2 binding on compound microarray – biochemical, small-molecule microarray, 635/667 nm fluorescence, primary screen (AID 1121); conditions: higher = more signal;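 note: score merges feature fluorescence read at 667 nm with its signal to noise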
[4] = biological target: Carbonic anhydrase 2 (Homo sapiens) (UniProt P00918); assay: compounds binding carbonic anhydrase 2 – biochemical, small-molecule microarray, Alexa647-labelled CAII, profiling panel (AID 1122); conditions: CAII-A647 binding fluorescence, higher = more signal
[5] = COS7 lysate on small-molecule microarray, probe aHis, 635 nm (AID 1123); conditions: COS7 cell lysate, fluorescence, higher = more signal;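 note: z-score combines 667nm fluorescence intensity with signal-to-noise per printed compound spot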
[6] = probe aLAP1 signal on lysate-treated microarray – cell lysate, small-molecule microarray, COS7 lysate, primary screen (AID 1124); conditions: probe aLAP1, fluorescence, higher = more signal;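 note: lysate comes from COS7 cells expressing LAP1 and is applied at 0.3 µg/mL; score merges spot fluorescence near 667 nm with signal-to-noise over triplicate slides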
Sam68 (KHDRBS1) = assay: compounds binding KHDRBS1 protein – biochemical, small-molecule microarray, 635 nm fluorescence, primary screen (AID 1125); conditions: higher = more signal;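 note: score merges 667 nm channel intensity with signal to noise over triplicate slides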
[7] = system: Chordin-like protein 2 (CHRDL2); assay: compounds binding chordin-like 2 – biochemical, small-molecule microarray, 635 nm fluorescence, primary screen (AID 1126); conditions: fluorescence 635 nm, higher = more signal;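 note: printed compound slides probed with Chrdl2 protein at 4 µg/mL for 1 h at 4 C; score merges 667 nm emission intensity with signal to noise over three replicate slides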
[8] = biological target: Concanavalin-A (Canavalia ensiformis) (UniProt P02866); assay: compounds binding concanavalin A lectin – biochemical, small-molecule microarray, Alexa647 label, 635 nm, artefact control for SMM control protein annotation, primary screen (AID 1127); conditions: ConA-A647 binding fluorescence, higher = more signal;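 note: z combines 667 nm emission intensity with signal-to-noise across three replicate slides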
Concanavalin-A (Canavalia ensiformis), sequence (P02866 whole entry, looked up): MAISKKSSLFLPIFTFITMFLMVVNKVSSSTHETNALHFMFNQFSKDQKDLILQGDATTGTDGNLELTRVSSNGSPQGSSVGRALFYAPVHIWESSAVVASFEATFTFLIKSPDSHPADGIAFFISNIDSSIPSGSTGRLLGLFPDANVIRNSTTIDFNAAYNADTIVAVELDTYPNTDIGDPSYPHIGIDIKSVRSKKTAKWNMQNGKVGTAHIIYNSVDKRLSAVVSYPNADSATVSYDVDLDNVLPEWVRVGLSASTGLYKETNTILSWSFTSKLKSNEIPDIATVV

[9] = compounds binding Alexa647 anti-His antibody – biochemical, small-molecule microarray, 635 nm fluorescence, artefact control for SMM control protein annotation, primary screen (AID 1128); conditions: higher = more signal;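 note: score merges feature fluorescence with signal-to-noise for each printed compound spot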
[10] = system: Human papillomavirus type 1a E7 protein (residues 1-88); assay: HPV1a E7 small-molecule binders, primary screen, biochemical, small-molecule microarray, residues 1-88, 635 nm (AID 1129); conditions: small-molecule microarray binding, fluorescence 635 nm; higher = more signal
[11] = biological target: Focal adhesion kinase 1 (Homo sapiens) (UniProt Q05397); assay: PTK2 protein binding on printed compound slides – biochemical, small-molecule microarray, 635/667 nm fluorescence, BSA, DTT, primary screen (AID 1130); conditions: 635 nm fluorescence, higher = more signal;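 note: composite of spot emission at 667 nm and signal to noise over triplicate slides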
Focal adhesion kinase 1 (Homo sapiens), sequence (Q05397 whole entry, looked up): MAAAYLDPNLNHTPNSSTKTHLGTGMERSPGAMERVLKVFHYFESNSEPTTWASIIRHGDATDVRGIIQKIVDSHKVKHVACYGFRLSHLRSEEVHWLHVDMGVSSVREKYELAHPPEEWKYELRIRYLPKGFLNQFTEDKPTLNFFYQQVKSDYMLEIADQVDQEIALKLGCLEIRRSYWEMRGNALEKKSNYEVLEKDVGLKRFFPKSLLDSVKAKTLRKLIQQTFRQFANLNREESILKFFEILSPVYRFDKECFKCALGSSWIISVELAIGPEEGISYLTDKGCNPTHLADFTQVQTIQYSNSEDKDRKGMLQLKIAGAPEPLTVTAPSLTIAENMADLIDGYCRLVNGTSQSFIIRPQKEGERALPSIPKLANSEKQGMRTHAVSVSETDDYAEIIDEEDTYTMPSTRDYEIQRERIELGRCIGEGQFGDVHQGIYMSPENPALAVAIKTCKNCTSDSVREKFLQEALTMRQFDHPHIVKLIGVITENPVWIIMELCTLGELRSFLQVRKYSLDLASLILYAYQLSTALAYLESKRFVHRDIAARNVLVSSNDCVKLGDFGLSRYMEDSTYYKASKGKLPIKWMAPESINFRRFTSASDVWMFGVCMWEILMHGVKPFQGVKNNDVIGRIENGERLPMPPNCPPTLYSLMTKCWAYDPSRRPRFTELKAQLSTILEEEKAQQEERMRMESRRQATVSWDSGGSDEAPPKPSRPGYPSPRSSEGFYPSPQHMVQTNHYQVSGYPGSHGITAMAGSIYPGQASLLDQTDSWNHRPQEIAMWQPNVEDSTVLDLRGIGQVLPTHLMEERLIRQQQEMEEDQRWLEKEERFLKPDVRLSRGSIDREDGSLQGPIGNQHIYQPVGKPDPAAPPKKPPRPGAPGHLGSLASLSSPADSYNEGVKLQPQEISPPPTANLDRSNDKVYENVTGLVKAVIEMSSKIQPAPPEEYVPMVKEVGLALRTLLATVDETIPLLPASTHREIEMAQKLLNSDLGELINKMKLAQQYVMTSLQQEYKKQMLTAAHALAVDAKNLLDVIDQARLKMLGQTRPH

[12] = system: Fibrinogen (Alexa647-labelled); assay: Alexa647-fibrinogen binding to printed small molecules – biochemical, small-molecule microarray, 635/667 nm fluorescence, artefact control for SMM control-protein annotation, profiling panel (AID 1131); conditions: fibrinogen-A647 binding fluorescence, higher = more signal;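 note: z-score merges 667 nm fluorescence with per-spot signal-to-noise over triplicate slides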
[13] = biological target: Follistatin (Homo sapiens) (UniProt P19883); assay: FST protein binding to printed compounds – biochemical, small-molecule microarray, 635/667 nm fluorescence, primary screen (AID 1132); conditions: 635 nm fluorescence, higher = more signal
Follistatin (Homo sapiens), sequence (P19883 whole entry, looked up): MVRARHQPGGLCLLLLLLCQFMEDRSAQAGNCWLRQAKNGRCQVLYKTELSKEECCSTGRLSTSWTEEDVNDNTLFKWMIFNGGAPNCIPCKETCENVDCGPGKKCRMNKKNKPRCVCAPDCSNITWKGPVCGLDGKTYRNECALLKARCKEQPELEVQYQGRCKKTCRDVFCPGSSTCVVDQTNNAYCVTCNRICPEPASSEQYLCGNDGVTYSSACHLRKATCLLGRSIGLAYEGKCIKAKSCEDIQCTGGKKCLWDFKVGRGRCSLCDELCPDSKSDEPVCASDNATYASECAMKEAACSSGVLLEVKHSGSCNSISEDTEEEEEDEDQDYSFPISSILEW

[14] = biological target: Fibroblast growth factor 2 (Homo sapiens) (UniProt P09038); assay: basic fibroblast growth factor binding to printed compounds – biochemical, small-molecule microarray, 635/667 nm fluorescence, primary screen (AID 1133); conditions: FGF2, fluorescence 635/667, higher = more signal
Fibroblast growth factor 2 (Homo sapiens), sequence (P09038 whole entry, looked up): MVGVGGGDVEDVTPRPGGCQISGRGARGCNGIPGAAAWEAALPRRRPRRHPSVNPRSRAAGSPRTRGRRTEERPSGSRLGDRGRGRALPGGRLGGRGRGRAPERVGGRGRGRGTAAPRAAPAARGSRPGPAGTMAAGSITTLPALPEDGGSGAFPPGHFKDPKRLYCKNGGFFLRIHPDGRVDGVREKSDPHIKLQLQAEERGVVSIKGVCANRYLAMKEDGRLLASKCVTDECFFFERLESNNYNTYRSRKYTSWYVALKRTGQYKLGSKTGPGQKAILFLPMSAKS

[15] = JC-1 mitochondrial potential readout, lung cancer cells – cell-based, A549, JC-1 fluorescence, basal, 24 h, 100 nL, profiling panel (AID 1138); conditions: higher = more signal;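 note: A549 lung adenocarcinoma cells under basal conditions with no added stimulus; test concentration not given here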
Lefty1 = Lefty1 protein binding to printed compounds – biochemical, small-molecule microarray, 635/667 nm fluorescence, primary screen (AID 1139); conditions: fluorescence 635/667, higher = more signal
[16] = system: wheat germ agglutinin (Triticum aestivum), Alexa647-labelled; assay: Alexa647-WGA lectin binding to printed small molecules – biochemical, small-molecule microarray, 635/667 nm fluorescence, artefact control for SMM control-protein annotation, profiling panel (AID 1140); conditions: WGA-A647 binding, 635 nm fluorescence, higher = more signal;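 note: score merges 667 nm feature emission with signal to noise over triplicate slides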
[17] = biological target: Luciferin 4-monooxygenase (Photinus pyralis) (UniProt P08659); assay: inhibition of purified Photinus pyralis luciferase – biochemical, luminescence, purified enzyme, 2006 set, primary screen (AID 1141); conditions: purified firefly luciferase, SteadyGlo luminescence, 30 min; higher = more signal, called active from +8 up or from −8 down;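 note: cell-free assay with purified firefly luciferase at 100 ng per well in PBS; test concentration not given here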
Luciferin 4-monooxygenase (Photinus pyralis), sequence (P08659 whole entry, looked up): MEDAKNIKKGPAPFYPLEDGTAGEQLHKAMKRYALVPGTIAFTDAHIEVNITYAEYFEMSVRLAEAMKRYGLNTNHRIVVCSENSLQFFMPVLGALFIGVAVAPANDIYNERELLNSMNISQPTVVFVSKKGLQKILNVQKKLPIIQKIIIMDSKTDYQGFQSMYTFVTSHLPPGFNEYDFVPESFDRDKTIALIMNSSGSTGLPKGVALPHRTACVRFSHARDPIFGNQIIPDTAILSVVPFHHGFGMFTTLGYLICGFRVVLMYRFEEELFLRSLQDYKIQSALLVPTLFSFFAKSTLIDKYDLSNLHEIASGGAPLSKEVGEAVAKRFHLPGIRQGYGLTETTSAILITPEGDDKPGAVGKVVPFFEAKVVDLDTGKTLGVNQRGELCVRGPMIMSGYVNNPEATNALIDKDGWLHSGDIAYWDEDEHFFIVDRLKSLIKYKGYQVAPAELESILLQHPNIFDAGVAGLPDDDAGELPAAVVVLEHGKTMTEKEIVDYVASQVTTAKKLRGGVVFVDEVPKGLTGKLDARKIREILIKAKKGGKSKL

| Compound | composite z-score (Albumin (Bos taurus)) | composite Z-score [1] | composite z-score [2] | composite z-score [3] | composite z-score [4] | composite z-score [5] | composite z-score [6] | composite z-score (Sam68 (KHDRBS1)) | composite z-score [7] | composite z-score [8] | composite z-score [9] | composite z-score [10] | composite z-score [11] | composite z-score [12] | composite z-score [13] | composite z-score [14] | z-score [15] | composite z-score (Lefty1) | composite z-score [16] | z-score [17] |
| --- | --- | --- | --- | --- | --- | --- | --- | --- | --- | --- | --- | --- | --- | --- | --- | --- | --- | --- | --- | --- |
| COc1cccc([C@H]2Oc3ccc(OC)cc3C(=NO[C@@H](C)c3cc(-c4c(C)cc(C)cc4C)no3)[C@@H]2O)c1 | -1.31 | -0.238 (inactive) | -0.305 | -0.155 | 0.108 | -0.552 | 0.843 | -0.156 | -0.861 | -1.57 | -0.314 | -0.358 | -0.364 | -1.51 | -2.57 | -2.11 | 0.611 | -2.4 | -0.52 | 0.995 (inactive) |
| CC1(C)O[C@H]2OC([C@H](O)CON3C(=O)c4ccccc4C3=O)[C@H](O)[C@H]2O1 (stereo not given in full) | 0.107 | -0.282 (inactive) | -0.135 | 0.117 | 0.341 | -0.378 | -0.0948 | 0.29 | 0.0988 | -0.371 | 0.547 | -0.103 | 0.433 | 0.12 | 0.0275 | 0.495 | -0.487 | 0.291 | 0.561 | -0.317 (inactive) |
| Cc1ccc(C(C)C)n1C(=O)OC(C)(C)C | -0.0834 | 1.17 (inactive) | -0.118 | -0.153 | -0.0359 | 0.0884 | 0.322 | 0.456 | 0.501 | 0.173 | -0.165 | 0.474 | 0.691 | -0.115 | 0.54 | 0.29 | 1.99 | 0.494 | 0.188 | -1.7 (inactive) |
| CC(=O)OC[C@H]1O[C@@H](ON=C(C)CCC(=O)OC[C@H]2O[C@H](C#Cc3ccccc3)C=C[C@@H]2Oc2ccc(C)cc2)[C@H](OC(C)=O)[C@@H](OC(C)=O)[C@@H]1OC(C)=O | 0.635 | -0.0164 (inactive) | 0.0493 | -0.0714 | 0.273 | 0.989 | 0.0582 | 1.3 | 0.549 | 0.943 | 0.48 | 0.843 | 0.108 | 0.705 | 0.753 | 1.26 | 1.08 | 0.648 | 0.307 | -0.305 (inactive) |
| CC(C)CON=C1C[C@@H](O)[C@@H](O)[C@@H]2[C@@H]3C(=O)N(C(C)(C)C)C(=O)[C@@H]3CC[C@@H]12 | -0.708 | 0.11 (inactive) | -0.157 | -0.14 | -0.488 | -0.75 | -0.0854 | 0.845 | 1.5 | -1.21 | -0.587 | -0.537 | -0.577 | -0.766 | 1.39 | 1.46 | -0.832 | 1.51 | -0.804 | 0.444 (inactive) |
| CC(=O)OC[C@H]1O[C@H](C#CCCc2ccccc2)C=C[C@@H]1OC(C)=O | 0.829 | -0.399 (inactive) | 0.106 | -0.0727 | 0.376 | 2.2 | -0.332 | 0.179 | 0.697 | 0.127 | 0.538 | -0.417 | -0.34 | 0.884 | 0.518 | 0.461 | 0.0303 | 1.22 | -0.225 | -0.97 (inactive) |
| CCOC(=O)[C@H](CC(C)C)NC(=O)CCC1CC(OC(=O)NCc2ccc3c(c2)OCO3)CC2(CCCC(COC(=O)NCCOc3ccccc3)O2)O1 (stereo not given in full) | 0.232 | -0.198 (inactive) | 0.0469 | -0.178 | 0.166 | 1.22 | -0.248 | 1.33 | 0.99 | 1.14 | 0.424 | 1.17 | 0.0776 | 1.01 | 0.829 | 0.846 | 0.574 | 1.61 | 0.598 | 0.547 (inactive) |
| COC(=O)[C@H](C)NC(=O)CCC1CC(OC(=O)NCCc2ccc(F)cc2)CC2(CCCC(COC(=O)NCc3ccccc3)O2)O1 (stereo not given in full) | 0.431 | 0.0852 (inactive) | -0.0511 | -0.208 | 0.266 | 0.253 | -0.0955 | 1.31 | 0.774 | 0.619 | 0.36 | 0.775 | 0.0965 | 0.911 | 0.913 | 1.13 | 0.708 | 0.875 | 0.0915 | 0.835 (inactive) |
| Cc1ccc(S(=O)(=O)N[C@@H]2COC(=O)CC=C[C@@H](C)[C@H](NS(=O)(=O)c3ccc(C)cc3)COC(=O)[C@H](C)NC(=O)CC=C[C@H]2C)cc1 | -0.953 | -0.211 (inactive) | -0.0647 | -0.0808 | -0.548 | -1.18 | -0.108 | -1.17 | 0.835 | -1.46 | -0.563 | -0.676 | -0.1 | -0.111 | 0.72 | 0.499 | 0.73 | 0.61 | 0.0658 | -0.743 (inactive) |
| CC(CCN1CCCc2nc(C)c(C)cc21)=NO[C@H](C)c1cn([C@@H]2COC[C@H]2O)nn1 | -0.392 | 0.37 (inactive) | 0.106 | -0.0741 | 0.25 | -0.205 | 0.58 | 1.32 | 0.854 | 0.351 | 0.652 | 0.793 | 1.19 | 0.704 | 0.622 | 0.743 | -0.0769 | 0.764 | 0.205 | 0.711 (inactive) |
| O=C(NN=C1C[C@@H](O)[C@@H](O)[C@@H]2[C@@H]3C(=O)N(Cc4ccccc4)C(=O)[C@@H]3CC[C@H]12)OCc1ccccc1 | 0.055 | 0.0005 (inactive) | -0.118 | -0.17 | -0.253 | -0.771 | 0.0639 | -0.0039 | 0.36 | -0.085 | -0.136 | -0.0677 | 0.0773 | -0.265 | 0.387 | 0.388 | 0.101 | 0.617 | 0.0185 | 0.534 (inactive) |
| COC(=O)[C@@H]1CC[C@H](C)[C@@H](c2ccc(Br)cc2)N1C[C@H](O)CN=[N+]=[N-] | 0.0539 | 0.486 (inactive) | -0.0219 | -0.12 | -0.109 | 0.653 | 0.475 | -0.0747 | 0.101 | -0.35 | 0.383 | -0.459 | 0.709 | 0.118 | -0.117 | 0.0395 | -0.821 | 0.17 | 0.162 | -0.169 (inactive) |
